Fluor 339 460: intrinsic fluorescence of library compounds, ex339/em460 – biochemical, MLSMR library, data from DPM-DC assay, artefact control, profiling panel | AID 709, 2007 | fluorescence fold increase at 10 µM | hit rate 5.5% among 65,000 | compound autofluorescence, ex339/em460 nm, NADH buffer; stronger effect = higher value; 1 = no-compound wells, NADH background;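 active = at 10 µM, mean starting fluorescence two-fold or more over control wells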;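 also: signal is the first read of a kinetic run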
NADH enzymes: inhibitors of PK/LDH coupling enzymes, profiling panel, artefact control, biochemical, MLSMR library | coupled PK/LDH NADH assays, four targets | IC50, µM (titrated, usually from 10 µM), for inactives: at the highest dose inhibition | hit rate 0.02% among 65,000;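 active = single-dose screening hits from any of four coupled enzyme assays that gave an IC50 when retested across doses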;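 also: the DPM-DC format reads NADH fluorescence rather than 340 nm absorbance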
A340 absorber: compound light absorbance at 340 nm, profiling panel, artefact control, biochemical, MLSMR library, data from PS, PMK, MK assays; compound absorbance at 340 nm, fold over control; fold change at 10 µM; 65,000 tested, under 10 active;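 active = at 10 µM dose, initial 340 nm absorbance at least 2 fold that of control wells; inactive = change under 2 fold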;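 also: initial absorbance extrapolated from kinetic A340 decline of NADH oxidation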
PMK inhibit: S. pneumoniae PMK inhibitors, primary screen, biochemical, mevalonate pathway, pilot trial included. phosphomevalonate kinase (Streptococcus pneumoniae D39). purified PMK, PK/LDH-coupled NADH absorbance 340 nm. inhibition, % at 10 µM. hit rate 0.49% among 65,000;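 active = top-ranked compounds by inhibition in the single 10 µM screen, taking a fixed number of the strongest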;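 also: 0% = full reaction with DMSO carrier and 100% = background rate without enzyme reaction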
DPM-DC inhibit: S. pneumoniae DPM-DC inhibitors, primary screen, biochemical, PK/LDH-coupled NADH fluorescence. diphosphomevalonate decarboxylase (Streptococcus pneumoniae D39). hit rate 0.49% among 65,000. purified DPM-DC. calls only at 10 µM;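 active = the 320 compounds with the highest percent inhibition in the single-dose primary screen, excluding strongly autofluorescent ones, cut at about 32% in these data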;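 also: kinetic rate of NADH fluorescence loss reporting ADP formed by the decarboxylase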
Spn MK inh: S. pneumoniae MK inhibitors, primary screen, biochemical, PK/LDH-coupled NADH absorbance. mevalonate kinase [Streptococcus pneumoniae D39]. purified MK, PK/LDH-coupled NADH absorbance 340 nm. inhibition, % at 10 µM. hit rate 0.48% among 65,000. AID 555, 2006;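 active = ranked among the strongest by inhibition in the single 10 µM screen, a fixed top-ranked set picked for dose follow-up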
An asterisk follows results filed as active; i = inactive; . = no result shown; + = active, no number. Rows were chosen to be rich in hits. Some 6.5% of all compounds tested hit in one or more screens of this group.

SMILES	Fluor 339 460	NADH enzymes	A340 absorber	PMK inhibit	DPM-DC inhibit	Spn MK inh
COc1cccc(Nc2cc(C)nc3nc(C)nn23)c1	0.98	3%	1.1	4	i	6
CCCCc1c(C)c2ccc(OC)c(/C(C)=N\O)c2oc1=O	2.5*	12%	1.1	9	i	.
c1ccc2c(c1)ncn2Cc1nnc2sc(-c3ccc4c(c3)OCO4)nn12	3.8*	12%	1.1	15	.	8
O=C(c1ccc(Br)o1)N(Cc1ccccc1)c1ccccn1	1	0%	1	0	i	0
COc1ccc(C(=O)Nc2ccccc2C(=O)NC(C(=O)NCc2ccco2)C(C)C)cc1 (stereo not given)	1.7	16%	1	28*	i	10
Cc1cc(-n2c(C)cc(C(=O)COc3ccc4ccc(=O)oc4c3)c2C)no1	4.2*	6%	1.1	12	.	0
COC(=O)c1[nH]c2ccc(C)cc2c1NC(=O)Nc1ccccc1OC	2.6*	10%	1.1	10	i	10
CCCn1nnc(NC(=O)c2ccco2)n1	1.1	9%	1.1	6	i	9
Cc1sc2nc(SCC(=O)c3cc(C)n(CC4CCCO4)c3C)n(C(C)C)c(=O)c2c1C (stereo not given)	1	2%	1.1	0	i	4
CC(C)c1nc(N2CCCC2)c(C#N)c2c1CCCC2	2.1*	1%	1.1	0	.	1
O=c1[nH]c(=O)n(CCO)c2nnn(Cc3ccccc3)c12	1.1	9%	1	9	i	13
CCCCn1c(N2CCC(Cc3ccccc3)CC2)nc2c1c(=O)[nH]c(=O)n2C	1.1	5%	0.99	7	i	8
CCOc1ccc2[nH]c(=O)c(CN(CCN3CCOCC3)Cc3nnnn3C(C)(C)CC)cc2c1	2.6*	11%	1	15	i	6
COC(=O)c1[nH]c2ccc(C)cc2c1NC(=O)CN1CCCC(C)(C)C1	1.8	5%	1	9	i	11
COc1cc2cc(CN(CCCO)S(=O)(=O)c3ccccc3)c(=O)[nH]c2cc1OC	3.9*	3%	1.1	0	.	5
CCOC(=O)C1=C(C)NC2=C(C(=O)CC(C)(C)C2)C1c1cccc(C)n1 (stereo not given)	4.9*	9%	1.1	9	.	8
COc1ccc2oc(-c3ccccc3)c(C(=O)N3CCOCC3)c2c1	2.1*	8%	1	9	.	6
Clc1ccc(-c2nnc3sc(-c4ccc(Br)o4)nn23)cc1	2.2*	4%	1	14	i	11
N#Cc1cc2c(nc1SCC(=O)Nc1nccs1)CCCCC2	1.8	5%	1	0	i	7
CCOC(=O)c1[nH]c2ccc(OC)cc2c1NC(=O)CN1CCSCC1	3.9*	12%	1.1	14	.	10
CCN(Cc1cc2ccccc2[nH]c1=O)C(=O)C(C)C	1.2	3%	1.1	2	i	6
O=C(CSc1ccc2nnc(-c3ccccc3)n2n1)N1CCCCC1	2.2*	8%	1	10	i	6
O=C1c2ccccc2C(=O)N1CC1=CCS(=O)(=O)C1	1.1	7%	1	13	i	9
O=C(NCc1ccco1)C1CCN(c2ccc(N3CCOCC3)nn2)CC1	2.5*	2%	0.99	5	.	12
COc1ccc2c(c1)c1c(n2C(C)=O)C(OC(C)=O)=NCC1	2.3*	4%	1	7	.	4
SMILES	Fluor 339 460	NADH enzymes	A340 absorber	PMK inhibit	DPM-DC inhibit	Spn MK inh
CC(NC(=O)OC1CCCCC1)N1C(=O)C2C3C=CC(C3)C2C1=O (stereo not given)	1.1	5%	0.98	9	i	6
CCCCCCc1cc2cc(C(=O)NC)c(=N)oc2cc1O	2.3*	6%	1	6	.	5
COc1cccc(N2CCN(Cc3coc4c(Cl)cc(Cl)cc4c3=O)CC2)c1	1.1	6%	1	6	i	12
O=C(c1cccn2c(=O)c3cc(Cl)ccc3nc12)N1CCOCC1	3.3*	2%	1.1	13	.	1
Nc1c(S(=O)(=O)c2cccs2)c2nc3ccccc3nc2n1CC1CCCO1 (stereo not given)	3*	4%	1	10	.	9
Cc1cc(OC(=O)CNC(=O)OC(C)(C)C)c2c(C)cc(=O)oc2c1	0.96	15%	1	11	i	12
CCc1cc2c(=O)c(-c3nc4ccccc4n3C)c(COCC(=O)O)oc2cc1O	1.5	3%	1.1	1	i	3
COc1cc2c(cc1OC)CN(C(=O)CSc1nnc3scc(-c4ccccc4)n13)CC2	1.1	6%	0.98	6	+	5
COCCNC(=O)CSc1nc2cc(OC)c(OC)cc2c(=O)n1CCC1=CCCCC1	1.1	5%	1	13	i	1
CCCCNC(=O)c1cc2c(=O)n3cccc(C)c3nc2n(Cc2ccncc2)c1=N	3.7*	6%	1.1	8	.	4
Cc1c(NC(=O)c2ccc3c(c2)OCO3)cccc1-c1nc2ccccc2o1	1.1	5%	0.99	11	i	4
COc1cccc(NC(=O)CSc2nnc(-c3cc(-c4ccccn4)nc4ccccc34)o2)c1	1.2	1%	1	13	i	2
CN1/C(=N\O)c2cccc3cccc1c23	2.2*	9%	1	1	i	10
Cc1cccc(OCC2=NS(=O)(=O)c3ccccc3N2)c1	1.1	5%	0.99	10	i	5
COC(=O)Cn1ncc2c(C)n(Cc3ccccc3)c(C)c2c1=O	1.1	1%	0.98	0	i	3
COc1cc(C2C(C(=O)N3CCOCC3)=C(C)NC3=C2C(=O)CCC3)ccc1OC(C)=O (stereo not given)	3.7*	10%	1.1	16	.	3
Cc1nc(NC(=O)CSc2ccccc2N)sc1C	1.1	6%	0.98	9	i	9
CN(C)c1oc(-c2ccccc2Cl)nc1S(=O)(=O)c1ccccc1	1.1	7%	1.1	0	i	8
COc1ccc(Cl)cc1NC(=O)c1cccnc1	1.1	2%	1.1	0	i	5
COCc1nnc(NC(=O)c2ccc(S(=O)(=O)N(C)C3CCCCC3)cc2)o1	1.1	7%	1	12	i	3
CCCCn1c(NC(C)=O)c(C#N)c2nc3ccccc3nc21	3.8*	13%	1.1	15	.	11
COC(=O)CC(=O)CSc1nc(C)cc(C)c1C#N	3.8*	5%	1.1	8	.	2
CCCc1nc2oc3c(NCC4CCCO4)ncnc3c2c2c1COC(C)(C)C2 (stereo not given)	3.2*	11%	1	3	i	7
CCOc1ccccc1N(C(=O)Cn1nnnc1-c1ccc(C)o1)C(CC)C(=O)NC(C)(C)C (stereo not given)	1.1	2%	1	13	i	10
CCN1CCN(C(=O)c2nn(-c3ccc(C)cc3)c(=O)c3c2c2ccccc2n3C)CC1	1.4	8%	1	13	i	10
COCCN(CCOC)c1cc(C)c(C#N)c2nc3ccccc3n12	3.8*	10%	1.1	13	.	6
